In PubChem BioAssay AID624504 (Sanford-Burnham Center for Chemical Genomics, 2012) one finds inhibition data, which are given here for 94 molecules.

Each structure is given as a SMILES string. In all, about 5,000 compounds went through this assay and about 3,900 (78%) were called active. The set was probably picked from earlier hits. The list is a sample of the results. A number with no mark means an inactive call. Rule as the data show it: active = inhibition above about 22%; inactive = the rest.

This assay is described as follows: fluorescence retest of MPTP screen hits in isolated mitochondria, single concentration (AID 624504).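 Also: 0% = DMSO vehicle and 100% = positive control.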 The following applies: membrane potential, Rhodamine 123 fluorescence, at 10 µM, hits give high values.
As to `Cc1cc(C)cc(NS(=O)(=O)c2ccc(Oc3ncc(C(F)(F)F)cc3Cl)cc2)c1`, the inhibition is 93.4% (active).

As for `O=C(Nc1ccc(Cl)cc1)Nc1nnc(/C=C/c2ccccc2)s1`, the inhibition is 67% (active).

`Cc1ccc(-c2nc(COC(=O)c3c(C)noc3C)cs2)cc1`: the inhibition was 23.4% (active).

Turning to `O=C(Nc1nc2ccc([N+](=O)[O-])cc2s1)c1ccc(S(=O)(=O)N2CCCc3ccccc32)cc1`, the inhibition is 74.7% (active).

As to `S=C(NCC1COc2ccccc2O1)Nc1ccc(Br)cc1` (centres undefined), the inhibition is 93.1% (active).

Regarding `O=C(Nc1ccc(OC(F)(F)F)cc1)c1ccc2c(c1)no[n+]2[O-]`, the inhibition is 88.6% (active).

As to `CS(=O)(=O)c1sc(C(=O)NC(=S)Nc2ccc(OC(F)(F)F)cc2)c2c1C=CCC2`, the inhibition is 71.2% (active).

As for `Cc1c(C(=O)OC(C)C)sc(NC(=O)c2cccnc2)c1C#N`, the inhibition is 82.8% (active).

On to `N#CCCN(C(=S)Nc1ccc(Cl)c(Cl)c1)C1CCCCC1`, for which the inhibition was 91.7% (active).

As for `COc1cc(CC(=O)Nc2nc(-c3ccc(F)c(F)c3)cs2)cc(OC)c1OC`, the inhibition is 93.2% (active).

On to `Cc1ccc(NC(=O)COc2ccc(-n3ccnc3)cc2)cc1Cl`, for which the inhibition is 94.1% (active).

Take `Cc1ccc(S(=O)(=O)Nc2ccc3ncccc3c2)cc1`: the inhibition was 72.7% (active).

Regarding `CCc1ccc(NC(=O)Nc2ccncc2)cc1`, the inhibition was 71.8% (active).

For `c1ccc(-c2cc3c(NCC4COc5ccccc5O4)ncnc3s2)cc1` (centres undefined), the inhibition was 70.6% (active).

Take `Fc1ccc(N2N=C(c3cccs3)CC2c2ccco2)c(F)c1` (centres undefined): the inhibition is -15.1%.

`Cc1ccc(Sc2ccc(NC(=O)c3ccc(F)cc3)cc2C#N)cc1`: the inhibition was 99.4% (active).

With `Cc1cccc(-c2nc3ccc(C(=O)NCCN4CCN(C)CC4)cc3nc2-c2cccc(C)c2)c1`, the inhibition is -16.4%.

Take `O=C(c1cc(-c2cccc(O)c2)on1)N1CCc2ccccc2C1`: the inhibition is 33.5% (active).

Turning to `Cc1ccc2nnn(Cc3cccc(C(C)(C)C)c3O)c2c1`, the inhibition was 98.9% (active).

Turning to `CC(C)(CCl)C(=O)Nc1ccc(Sc2ccc(F)cc2)cc1`, the inhibition was 80.4% (active).

Regarding `O=C(N/N=C/c1ccc(O)c(O)c1)C1c2ccccc2Oc2ccccc21`, the inhibition was -9.84%.

Take `CCCCCCc1cc2cc(-c3nnc(-c4ccccc4)o3)c(=O)oc2cc1O`: the inhibition was 1.15%.

Take `O=C(/C(=C/c1cccc(Cl)c1)c1nc2ccccc2[nH]1)c1ccccc1`: the inhibition was 77.4% (active).

For `COc1ccc2sc(N(CCCN(C)C)C(=O)c3ccc(S(=O)(=O)N(C)C4CCCCC4)cc3)nc2c1`, the inhibition was -15.4%.

With `Cc1ccc(NC(=O)Nc2cc(-c3ccccc3)nn2C)cc1Cl`, the inhibition is 69.1% (active).

Regarding `Cc1nc2c(OCc3ccc(Cl)cc3Cl)cccn2c1N(C)CC1CC1`, the inhibition is 105% (active).

As for `Cc1ccc(-c2nc(-c3cccnc3)sc2CC(=O)Nc2ccc(C)c(Cl)c2)cc1`, the inhibition was 90.8% (active).

Turning to `CC(C)c1ccccc1OCC(O)CN(CC(O)COc1cccc2ccccc12)C(C)C` (centres undefined), the inhibition was 4.85%.

Regarding `O=C(Nc1ccccc1)Nc1nc2ccccc2s1`, the inhibition is 80.6% (active).

Turning to `CC(C)CC(=O)N/C(N)=N/c1nc2ccccc2s1`, the inhibition is 50% (active).

Regarding `COc1cc2c3c(c1)/C(=C1/SC(=S)NC1=O)C(=O)N3C(C)(C)C=C2C`, the inhibition was 49.1% (active).

On to `O=C(Nc1ccc(Cl)cc1)Nc1ccc(Oc2cccnc2)nc1`, for which the inhibition is 94.2% (active).

For the molecule `O=C(Nc1nnc(S(=O)(=O)N2CCCCCC2)s1)c1cccc(Br)c1`, the inhibition is 99.7% (active).

With `FC(F)(F)COc1nc(N2CCCCC2)nc(N2CCNCC2)n1`, the inhibition was -11.8%.

As for `Cc1cc(NC(=O)Nc2ccc(Cl)cc2)n(-c2ccccc2)n1`, the inhibition is 76.2% (active).

Regarding `O=C(CC(O)(C(F)(F)F)C(F)(F)F)Nc1ccc(Cl)c(Cl)c1`, the inhibition was 84.9% (active).

Turning to `S=C(Nc1cccc(Cl)c1)Nc1ccc2c(c1)OCCO2`, the inhibition is 100% (active).

`S=C(Nc1ccccc1)Nc1ccc2ccccc2c1`: the inhibition was 89.2% (active).

On to `COc1ccccc1Oc1ccc(S(=O)(=O)Nc2cccnc2)cc1`, for which the inhibition was 70.1% (active).

For the molecule `CN(Cc1cccnc1)C(=O)c1cc(COc2ccc3ncccc3c2)on1`, the inhibition was 73% (active).

With `CCN(CC)S(=O)(=O)c1ccc(N(C)Cc2ccc(C(F)(F)F)cc2)nc1`, the inhibition was 93.6% (active).

`CCCc1nc2c(c(=O)c3ccccc3n2C)c(=O)n1C1CCCCCC1`: the inhibition was 19.4%.

Consider `O=C(Cc1ccsc1)N1CCN(S(=O)(=O)c2cc(C(F)(F)F)cc(C(F)(F)F)c2)CC1`, for which the inhibition is 86.7% (active).

With `CCCCCc1c(Cc2ccccc2)ncn1CCc1ccccc1OC`, the inhibition was 106% (active).

As to `Cc1ccccc1C(=O)NC(=S)Nc1ccc(N2CCN(C(=O)c3ccccc3)CC2)cc1`, the inhibition was 81.8% (active).

As for `CC(=O)c1c(C)[nH]c(C(=O)COC(=O)c2cccc(S(=O)(=O)N(C)c3ccccc3)c2)c1C`, the inhibition is 90.1% (active).

`COc1cc(NC(=O)c2cncc(-c3ccc(C#N)cc3)c2)cc(C(=O)Nc2cccc(C(F)(F)F)c2)c1`: the inhibition is 58.3% (active).

`N#C[C@]1(S(=O)(=O)c2ccccc2)C[C@@H]2ON=C(c3cccc(Br)c3)[C@@H]2C1`: the inhibition was 90.7% (active).

On to `CCC(C)(C)c1ccc(Oc2ccc(NC(=O)COC(=O)C3=COCCO3)cc2)cc1`, for which the inhibition is 55.3% (active).

As for `CCOC(=O)c1c(NC(=O)CSc2cn(CC)c3ccccc23)sc2c1CCC2`, the inhibition is -4.21%.

For `COc1ccc(NC(=O)Nc2ccc3nsnc3c2)cc1`, the inhibition is 84.7% (active).

`C=CCSc1nsc(NC(=O)Nc2cccc(C(C)=O)c2)n1`: the inhibition was 84.6% (active).

Regarding `CCCCCC(O)c1cccc(OCc2ccc3ccccc3n2)c1` (centres undefined), the inhibition is 76.1% (active).

Regarding `COc1ccc(Cn2c(=O)sc3ccccc32)cc1OC`, the inhibition was 38.6% (active).

As for `Cc1cc(C)c(SCCc2ccncc2)c(C)c1`, the inhibition was 95.5% (active).

Regarding `O=C(Nc1ccccc1)Nc1nnc(COc2ccccc2F)s1`, the inhibition is 60.4% (active).

Consider `S=C(Nc1cccc(Cl)c1)Nc1ccc2cn[nH]c2c1`, for which the inhibition was 92.7% (active).

Consider `CCSc1nsc(NC(=O)Nc2cccc(C(C)=O)c2)n1`, for which the inhibition was 83.6% (active).

In the case of `Cc1[nH]n(-c2cccc(Cl)c2)c(=O)c1-c1ccc(Cl)cc1`, the inhibition was 98.6% (active).

In the case of `CCC(C)N1C(=O)S/C(=C/c2ccc(Sc3nc4ccccc4[nH]3)o2)C1=O` (centres undefined), the inhibition was 91.4% (active).

On to `c1ccc2c(c1)CSc1sccc1C2=C1CCNCC1`, for which the inhibition is -11.2%.

Consider `CN(C(=O)Nc1ccc(Cl)cc1)n1cnc2ccccc2c1=O`, for which the inhibition is 89.2% (active).

As to `FC(F)(F)Oc1ccc(NC(=S)NCc2ccccc2)cc1`, the inhibition was 90.9% (active).

On to `CSCCC(NC(=O)c1cc([N+](=O)[O-])cc([N+](=O)[O-])c1)c1nc2ccccc2[nH]1` (centres undefined), for which the inhibition was 81.7% (active).

On to `S=C(NCc1ccc(Cl)cc1)NC1CCCCC1`, for which the inhibition is 92.6% (active).

In the case of `Brc1ccc(CSc2ccc(-c3ccco3)nn2)cc1`, the inhibition is -1.72%.

On to `O=C(NCCc1ccc2c(c1)OCCO2)c1cc2ccccc2o1`, for which the inhibition is 51.1% (active).

In the case of `COC(=O)c1sccc1NC(=O)CSc1ccccc1NS(=O)(=O)c1cc(Cl)ccc1Cl`, the inhibition is 90.9% (active).

In the case of `COc1ccc(CCNc2cc(N3CCN(C(=O)c4ccccc4OC)CC3)ccc2[N+](=O)[O-])cc1OC`, the inhibition is 47.7% (active).

As to `FC(F)Oc1ccccc1NC(=S)Nc1cccc(Cl)c1Cl`, the inhibition is 44.5% (active).

`O=C(Nc1ccc(C2CC2(Cl)Cl)cc1)c1cccc([N+](=O)[O-])c1` (centres undefined): the inhibition is 78.1% (active).

In the case of `O=C(Nc1nc2ccc([N+](=O)[O-])cc2s1)c1ccncc1`, the inhibition was 20.6% (active).

`O=[N+]([O-])c1ccc(N/N=C/c2ccccc2)cc1`: the inhibition was 81.9% (active).

On to `O=C(Nc1ccc2ccccc2c1)Nc1ccc2snnc2c1`, for which the inhibition is 47.9% (active).

Turning to `COc1ccccc1CNc1nc(Nc2ccccc2Cl)c2sccc2n1`, the inhibition is 67% (active).

`COCCn1c(CN2CCC(Cc3ccccc3)CC2)nc2c1c(=O)n(C)c(=O)n2C`: the inhibition is 10.1%.

For `Fc1cc(F)c2nc(Nc3nc4c(F)cccc4s3)sc2c1`, the inhibition was 69.9% (active).

Turning to `CCCCC(=O)NNC(=S)NC(=O)C(c1ccccc1)c1ccccc1`, the inhibition is -2.85%.

For `COc1ccc(-n2c(C)cc(C(=O)CSc3nnc(-c4cccs4)o3)c2C)cc1`, the inhibition is 83% (active).

Regarding `S=C(NCCCc1ccccc1)Nc1ccc(Br)cc1`, the inhibition is 91.8% (active).

Consider `Cc1oc2c(F)c(F)c(F)c(F)c2c1S(=O)(=O)Nc1cccc(C(F)(F)F)c1`, for which the inhibition was 83.5% (active).

`O=C(Cc1ccc(Cl)c(Cl)c1)Nc1ccc(SC(F)F)cc1`: the inhibition was 73.8% (active).

On to `CCCc1nc2scc(-c3ccc(C)cc3)c2c(=O)n1N`, for which the inhibition was 20.9% (active).

`COc1ccc(Br)cc1C(=O)NC(=S)Nc1cc(-c2nc3ccccc3[nH]2)ccc1C`: the inhibition is 51% (active).

Regarding `Cn1nccc1C(=O)NC1CCCc2c1cnn2-c1ccccc1F` (centres undefined), the inhibition is 96.6% (active).

Turning to `CCCCCOC(=O)NCCOC(=O)Nc1ccc(C(=O)OCC)cc1`, the inhibition was 72.7% (active).

Turning to `Cc1cc(OCCCC(=O)NCCN2C(=O)S/C(=C\c3cccnc3)C2=O)ccc1Cl`, the inhibition is 68.6% (active).

For the molecule `CCN1CCC(O)(/C=C/c2ccc(C)cc2)C(C(=O)/C=C/c2ccc(C)cc2)C1` (centres undefined), the inhibition is -14.1%.

For `O=C(COC(=O)c1ccccc1NC(=O)c1ccco1)Nc1ccc2c(c1)OC(F)(F)O2`, the inhibition was 16.6%.

As to `O=C(c1ccncc1)N1CCN(S(=O)(=O)c2cc(C(F)(F)F)cc(C(F)(F)F)c2)CC1`, the inhibition was 99.7% (active).

Regarding `CCCCOc1ccc(CSC(=N)N)cc1[N+](=O)[O-]`, the inhibition is -5.28%.

Take `O=C(NNc1c2ccccc2nc2ccccc12)c1cc2ccccc2cc1O`: the inhibition was 31.4% (active).

For the molecule `O=c1c(-c2ccc3c(c2)OCCO3)c(C(F)(F)F)oc2cc(O)cc(O)c12`, the inhibition was 80.7% (active).

As to `N#Cc1c(-c2cccs2)nc(SCC(=O)c2ccc(Br)cc2)[nH]c1=O`, the inhibition is 61.2% (active).
